Shown are actives, neighbours in structure and some others; about 2.4% of the full set was active somewhere.
RTF Ca sens act = cardiac RTF calcium sensitization; P19429+P45379; IANBD-labeled TnC RTF fluorescence at EC20 calcium; 0% EC20 calcium, 100% full calcium; activation, % at 7.2 µM; 340,000 compounds, 0.24% hits;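 active = activation above the mean over all tested compounds plus 3 SD, cut at about 30% in these data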;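 also: rise in fluorescence read as greater calcium sensitivity of cardiac thin filaments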
TMEM16A inh = blocks the mouse calcium-activated chloride channel TMEM16A; normalized B-score (activity score, 25-100; higher = stronger inhibition) at 10 µM; 310,000 compounds, 1.2% hits; Q8BHY3; AID 588511; HEK293 TMEM16A/YFP iodide influx fluorescence, ionomycin;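 active = ratio plate-corrected score three or more library SD toward inhibition, starting fluorescence score within five deviations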;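 also: score derived from kinetic fluorescence span divided by baseline fluorescence per well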
Target sequence (Q8BHY3 whole entry, looked up): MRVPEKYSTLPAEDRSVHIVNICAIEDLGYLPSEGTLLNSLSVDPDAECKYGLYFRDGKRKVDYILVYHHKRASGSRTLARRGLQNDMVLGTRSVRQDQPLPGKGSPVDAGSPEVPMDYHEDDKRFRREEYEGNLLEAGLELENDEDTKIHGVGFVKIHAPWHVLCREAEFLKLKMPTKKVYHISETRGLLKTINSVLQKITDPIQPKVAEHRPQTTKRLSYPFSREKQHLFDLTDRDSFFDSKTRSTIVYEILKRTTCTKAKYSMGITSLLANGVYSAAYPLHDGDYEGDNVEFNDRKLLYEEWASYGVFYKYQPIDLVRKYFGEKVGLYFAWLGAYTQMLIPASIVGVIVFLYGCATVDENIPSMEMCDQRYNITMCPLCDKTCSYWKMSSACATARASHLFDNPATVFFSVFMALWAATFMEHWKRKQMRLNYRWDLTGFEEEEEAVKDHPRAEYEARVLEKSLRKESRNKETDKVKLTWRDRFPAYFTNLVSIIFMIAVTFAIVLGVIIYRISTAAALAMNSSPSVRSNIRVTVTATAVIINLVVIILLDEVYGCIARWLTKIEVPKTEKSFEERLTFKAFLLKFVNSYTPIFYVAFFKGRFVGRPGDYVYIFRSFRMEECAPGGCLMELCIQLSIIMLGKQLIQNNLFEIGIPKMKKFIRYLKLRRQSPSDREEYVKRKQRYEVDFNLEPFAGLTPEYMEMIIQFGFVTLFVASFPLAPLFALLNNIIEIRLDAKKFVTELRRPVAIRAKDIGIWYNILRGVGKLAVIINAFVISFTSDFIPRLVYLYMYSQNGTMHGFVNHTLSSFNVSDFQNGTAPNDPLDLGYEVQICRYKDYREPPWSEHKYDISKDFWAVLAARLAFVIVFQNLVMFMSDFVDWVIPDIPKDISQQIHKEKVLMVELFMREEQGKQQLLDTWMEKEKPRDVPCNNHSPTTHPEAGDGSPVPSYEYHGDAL
CRFBP-R2 block = antagonists of CRF-binding protein/CRF-R2 receptor complex | inhibition, % at 11.8 µM | 350,000 compounds, 0.59% hits | HEK293 CRF-R2/CRF-BP, CRF-induced calcium fluorescence | AID 588475;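 active = inhibition of the ligand-induced calcium signal above about 50% at the single tested concentration, limit read from the data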
ANO1 activ = mouse TMEM16A channel activation, primary screen. HEK293 TMEM16A/YFP-H148Q/I152L, iodide quench fluorescence; stronger effect = lower value. AID 623877. 340,000 compounds, 0.3% hits. B-score at 10 µM. Q8BHY3;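 active = fluorescence-ratio B-score plate-corrected deviation score at least 3 library SD below zero, with starting fluorescence score within 5 deviations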;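 also: channel opened by trigger with iodide after compound preincubation; score built on the fluorescence ratio of max minus min over baseline; more negative score means more quench and so TMEM16A activation or potentiation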
CRFBP-R2 agonist = CRF-BP/CRF-R2 complex agonism | HEK293 CRF-R2/CRF-BP, calcium dye fluorescence (FLIPR); percent of saturating CRF peptide response | activation, % at 13.2 µM | 350,000 compounds, 0.46% hits | AID 588473;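 active = activation of at least 50%, plus an integration ratio under a set limit after plate pattern correction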
RTF Ca sens inh = cardiac RTF calcium desensitization. 340,000 compounds, 0.12% hits. inhibition, % at 7.15 µM. P19429+P45379. IANBD-labeled cardiac RTF, Ca2+ fluorescence;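 active = inhibition above the mean inhibition of all tested compounds plus 3 SD, cut at about 17% in these data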;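 also: assay run at fixed EC70 calcium of 1.6 mM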
RTF Ca inh conf = cardiac RTF calcium sensitivity inhibition, confirmation | shares compounds with RTF Ca sens inh | 360 compounds, 8% hits | reconstituted cardiac thin filaments, calcium sensitivity fluorescence | inhibition, % at 7.15 µM | AID 504635; in the data active = inhibition above about 18%
Large screens that a line does not name were inactive (follow-up assays come after a bar, where shown); ! = not confirmed by another sample.

S=C1NCCC12C(=S)Nc1ccccc12 (configuration not stated)	none
CN1CCCC(CN2c3ccccc3Sc3ccccc32)C1 (configuration not stated)	RTF Ca sens inh 24 | RTF Ca inh conf inactive
COc1ccccc1/C=C1\CCC(C2CCCC2)C1=O (configuration not stated)	none
O=C(CC1SC(=O)N(c2ccccc2)C1=O)Nc1ccccc1 (configuration not stated)	none
COc1ccccc1Cn1c(=O)c2ccccc2n2c(SCC(=O)N3CCCCC3)nnc12	none
Cc1cc(C)n(Cc2ccc(C(=O)N/N=C/c3ccc(-c4ccc([N+](=O)[O-])cc4)o3)o2)n1	RTF Ca sens inh 29 | RTF Ca inh conf inactive
c1ccc2c(c1)ccc1ncccc12	RTF Ca sens inh 18 | RTF Ca inh conf inactive
Cc1ccc(NS(=O)(=O)c2ccc(/C=C/C(=O)O)cc2)cc1Cl	RTF Ca sens inh 20.9 | RTF Ca inh conf inactive
CN(Cc1ccc(C(F)(F)F)cc1)C(=O)C1CC(=O)N(Cc2ccco2)C1 (configuration not stated)	none (no result: TMEM16A inh)
Nc1c(S(=O)(=O)O)cc(NC(=O)c2ccccc2)c2c1C(=O)c1ccccc1C2=O	RTF Ca sens inh 34.9 | RTF Ca inh conf inactive
CSCCC(NC(=O)c1ccco1)C(=O)N1CCN(C(c2ccccc2)c2ccccc2)CC1 (configuration not stated)	none (no result: TMEM16A inh)
COCCn1c(=NC(=O)CSCC(=O)N2CCOCC2)sc2cc(C)ccc21	none
CCc1ccc(NC(=O)Cn2cnc3c(=O)n(C)c(=O)n(C)c32)cc1	none
Nc1nc(-c2ccccc2)c(N=Nc2ccccc2Cl)s1	RTF Ca sens inh 22 | RTF Ca inh conf inactive
O=C(O)c1cc(O)c2c(c1)[C@@H]([C@H]1c3cc(C(=O)O)cc(O)c3C(=O)c3c(O[C@@H]4O[C@H](CO)[C@@H](O)[C@H](O)[C@H]4O)cccc31)c1cccc(OC3O[C@H](CO)[C@@H](O)[C@H](O)[C@H]3O)c1C2=O (some centres not stated)	RTF Ca sens inh 59.3 | RTF Ca inh conf 112.1
Nc1c(C(=O)NC2CC2)sc2nc3c(c(-c4ccco4)c12)CC/C3=C/c1ccco1	RTF Ca sens inh 31 | RTF Ca inh conf 98
Cc1ccccc1NC(=O)CSc1nnc(Cc2ccccc2)c(=O)n1N	none
O=C(Nc1ccc(N2CCOCC2)c(S(=O)(=O)Nc2ccccc2Cl)c1)c1ccc(F)cc1	RTF Ca sens inh 23.9 (no result: TMEM16A inh) | RTF Ca inh conf inactive
Cc1cccc(N2CCN(S(=O)(=O)c3c(C)nc4scc(C)n4c3=O)CC2)c1C	none
Cc1cc(Cl)c(S(N)(=O)=O)cc1OCC(=O)NC1CCCCC1	none
NC(=O)c1ccc(NCCc2ccccc2)c([N+](=O)[O-])c1	none
Cc1cc(C)c(NC(=O)c2cnn(C)c2)c(C)c1	none
Cc1ccc(-c2ccc(C(=O)Nc3ccccc3)o2)c2ccccc12	none
COc1ccc(OC)c(-n2c(=S)[nH]c3c(sc(=S)n3-c3ccccc3)c2=O)c1	none
CC(C)(CNS(C)(=O)=O)SCc1ccc(Cl)cc1	RTF Ca sens inh 17 | RTF Ca inh conf inactive
O=C(NCc1nnc(SCC(=O)N2CCCC2)o1)c1ccccc1F	none
S=c1[nH]nc(-c2ccco2)n1/N=C/C=C/c1ccco1	RTF Ca sens inh 17.7 | RTF Ca inh conf inactive
COc1ccc(NC(=O)COC(=O)c2ccc([N+](=O)[O-])o2)cc1Cl	none
COc1ccc(-n2nc(C(=O)NCc3ccco3)c3c4ccccc4n(C)c3c2=O)cc1Cl	none
N#Cc1c(F)cccc1N1CCN(Cc2ccc3c(c2)OCO3)CC1	RTF Ca sens inh 17.9 | RTF Ca inh conf inactive
Cc1ccc(NC(=O)CN2C(=O)NC(C)(C3CC3)C2=O)c(C)c1 (configuration not stated)	none (no result: TMEM16A inh)
CC(OC(=O)c1cc2ccccc2cc1O)C(=O)Nc1ccc(S(N)(=O)=O)cc1 (configuration not stated)	none
O=c1cc2oc3cc(O)c(O)cc3c(-c3ccccc3[N+](=O)[O-])c-2cc1O	RTF Ca sens inh 29.4 | RTF Ca inh conf 55.8
Cc1cnc(NC2=NCCC2)s1	RTF Ca sens inh 45.5 | RTF Ca inh conf inactive
O=C(COC(=O)CCSc1ccc(Cl)cc1)NCc1ccccc1Cl	RTF Ca sens inh 17.6 | RTF Ca inh conf inactive
COCCn1c(SCC(=O)Nc2ccc(NC(C)=O)cc2)nc2c([nH]c3ccccc32)c1=O	RTF Ca sens inh 19 | RTF Ca inh conf inactive
Cc1ccsc1CN(C)CC(=O)NCC(=O)Nc1ccc(F)c(F)c1F	none (no result: TMEM16A inh)
CC(C(=O)O)N1C(=O)/C(=C/C=C/c2ccco2)SC1=S (configuration not stated)	RTF Ca sens inh 86.5 | RTF Ca inh conf 39.5
CC(=O)Nc1cc(C(=O)N2CCc3ccccc3C2)ccc1Sc1ccc(C)cc1	RTF Ca sens inh 17.3 | RTF Ca inh conf inactive
CC(=O)N1CCc2c(sc(NC(=O)C3CC3)c2-c2nc3ccccc3s2)C1	none
O=C1OC(c2ccccc2)=CC1=Cc1ccccc1O	none (no result: RTF Ca sens act, TMEM16A inh, ANO1 activ, RTF Ca sens inh)
CC(CCc1ccccc1)NS(=O)(=O)c1ccc(Cl)c(C(=O)O)c1 (configuration not stated)	none
N=C(N)c1ccc(N=Nc2c(O)ccc3c2[nH]c2ccccc23)cc1	RTF Ca sens inh 26.2 (no result: TMEM16A inh) | RTF Ca inh conf 29.8
CCSc1cc(N2CCCC2)nc(-c2cccc(C)c2)n1	RTF Ca sens inh 18 | RTF Ca inh conf inactive
COc1ccc(CNC(=O)CCCCCNc2nc(=S)[nH]c3ccccc23)cc1	RTF Ca sens inh 18 | RTF Ca inh conf inactive
O=C(Cn1nnc2ccccc2c1=O)Nc1ccc(S(=O)(=O)N2CCOCC2)cc1	RTF Ca sens inh 17 | RTF Ca inh conf inactive
O=C(Nc1ccnn1C1CCN(Cc2cccnc2)CC1)c1ccccc1Cl	RTF Ca sens inh 18 | RTF Ca inh conf inactive
COc1ccc(CCN2CC(C(=O)Nc3nccs3)CC2=O)cc1OC (configuration not stated)	none (no result: TMEM16A inh)
Cc1ccc(NC(=O)COC(=O)c2ccc3ncsc3c2)c(C)c1	none (no result: RTF Ca sens act, TMEM16A inh, ANO1 activ, RTF Ca sens inh)
CN(C)CCCOC(=O)COc1ccc(C(C)(C)C)cc1	none
Cc1ccc(NS(=O)(=O)c2ccc(Cl)c(C(=O)O)c2)cc1S(=O)(=O)N1CCOCC1	RTF Ca sens inh 19.2 | RTF Ca inh conf inactive
O=C(CCCN1C(=O)/C(=C/c2ccco2)SC1=S)Nc1ccccc1C(=O)O	none
Cc1ccc(C2N(c3ccc(Cl)c(Cl)c3)C(=O)C3CCCN32)o1 (configuration not stated)	none
COc1ccc(C2=NOC(C(=O)NCCCn3ccnc3)C2)cc1 (configuration not stated)	RTF Ca sens inh 18 | RTF Ca inh conf inactive
COc1ccc(C(=O)c2ccccc2O)c(O)c1	RTF Ca sens inh 17 | RTF Ca inh conf inactive
COCc1nnc(NC(=O)c2ccc(S(=O)(=O)N(CC(C)C)CC(C)C)cc2)o1	RTF Ca sens inh 188.8 | RTF Ca inh conf inactive
COc1cc(/C=N/NC(=O)c2c(C)nnn2-c2nonc2N)ccc1O	RTF Ca sens inh 17 | RTF Ca inh conf inactive
Clc1ccc(N=C2SCCS2)cc1	none
